# PubChem BioAssay (NCATS)
# Inconclusive results are not listed. Entries that show only a call come without a potency. Active and inactive are the calls of the source. Unless noted, the call rests on the fitted dose curve; in most records, active means well fitted curve in the direction sought with a large enough effect; inconclusive means small, poorly fitted or top-dose-only effect, or another doubt; inactive means no such curve, though single readings can be large; an effect the other way counts as inactive or inconclusive.
# Experiments:
# [1] = qHTS of pediatric cancer cell lines to identify multiple opportunities for drug repurposing: Primary screen for TC32 cells (AID 1347089); conditions: TC32 Ewing sarcoma viability, CellTiter-Glo luminescence, 48 h; series mostly up to 45.8 µM; further: nearly all actives have a fitted effect of over 60% in size
# Outline: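 A viability screen of TC32 cells was run over 48 h, with primary MIPE doses spanning 0.78 nM–46 µM and NPC doses 0.59 nM–46 µM. ATP luminescence (CellTiter-Glo) served as the read-out.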
# [2] = qHTS of pediatric cancer cell lines to identify multiple opportunities for drug repurposing: Primary screen for DAOY cells (AID 1347090); conditions: DAOY medulloblastoma viability, CellTiter-Glo luminescence, 48 h; series mostly up to 46 µM; further: nearly all actives have a fitted effect of over 55% in size
# Outline: (§1)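 Viability measured as metabolically active cells via CellTiter-Glo luminescence following 48 hours of compound exposure, 11-point dilutions in confirmatory testing. 500-1,000 cells/well plated 5 hours before dosing; controls were DMSO and 2.3 µM bortezomib.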
# [3] = qHTS of pediatric cancer cell lines to identify multiple opportunities for drug repurposing: Primary screen for A673 cells (AID 1347092); conditions: A673 Ewing sarcoma viability, CellTiter-Glo ATP luminescence, 48 h; series mostly up to 46 µM; further: nearly all actives have a fitted effect of over 45% in size; further: potency means the concentration at half of the fitted maximal effect
# Outline: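 Titration-based qHTS on A673 cells: MIPE compounds spanned 11 points (0.78 nM to 46 µM final), NPC compounds 8 points (0.59 nM to 46 µM final). Viability after 48 h was measured by ATP luminescence.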
# [4] = qHTS of pediatric cancer cell lines to identify multiple opportunities for drug repurposing: Primary screen for SK-N-MC cells (AID 1347093); conditions: SK-N-MC viability, CellTiter-Glo luminescence, 48 h; series mostly up to 46 µM; further: potency means the concentration at half of the fitted maximal effect
# Outline: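 Metabolically active cells were quantified by ATP-dependent luminescence (CellTiter-Glo, 15 min at room temperature) following 48 h treatment. Cells had been plated at 500-1,000 per well and settled for 5 h beforehand.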
# [5] = qHTS of pediatric cancer cell lines to identify multiple opportunities for drug repurposing: Primary screen for NB-EBc1 cells (AID 1347095); conditions: NB-EBc1 neuroblastoma viability, CellTiter-Glo luminescence, 48 h; series mostly up to 46 µM
# Outline: (§2)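 Primary screen of approved and investigational compounds on cells in growth media at 37 degrees C, 5% CO2. MIPE set at 11-point and NPC set at 8-point dilutions; viability scored by ATP-based luminescence at 48 hours.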
# [6] = qHTS of pediatric cancer cell lines to identify multiple opportunities for drug repurposing: Primary screen for U-2 OS cells (AID 1347096); conditions: U-2 OS viability, CellTiter-Glo luminescence, 48 h; series mostly up to 46 µM; further: nearly all actives have a fitted effect of over 50% in size
# Outline: (§3)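 Viability after 48 h compound treatment at 37C, 500-1,000 cells/well, read as ATP luminescence with CellTiter-Glo. Primary screens used 11-point (MIPE, 0.78 nM-46 µM) or 8-point (NPC, 0.59 nM-46 µM) final concentrations; follow-up screens used 11-point dilutions.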
# [7] = qHTS of pediatric cancer cell lines to identify multiple opportunities for drug repurposing: Primary screen for Saos-2 cells (AID 1347097); conditions: Saos-2 viability, CellTiter-Glo ATP luminescence, 48 h; series mostly up to 46 µM; further: nearly all actives have a fitted effect of over 40% in size; further: potency means the concentration at half of the fitted maximal effect
# Outline: as §2
# [8] = qHTS of pediatric cancer cell lines to identify multiple opportunities for drug repurposing: Primary screen for SK-N-SH cells (AID 1347098); conditions: SK-N-SH viability, CellTiter-Glo luminescence, 48 h; series mostly up to 57 µM;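 further: DMSO served as neutral control and bortezomib at 2.3 µM as positive control; nearly all actives have a fitted effect of over 65% in size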
# Outline: (§4)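 Cells (500-1,000/well) rested 5 h, then received compounds for 48 h; metabolically active cells were measured by CellTiter-Glo luminescence. Final concentrations spanned up to 46 µM (MIPE, 11-point) or 0.59 nM-46 µM (NPC, 8-point) in primary screens, 11-point in follow-ups.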
# [9] = qHTS of pediatric cancer cell lines to identify multiple opportunities for drug repurposing: Primary screen for NB1643 cells (AID 1347099); conditions: NB1643 neuroblastoma viability, CellTiter-Glo luminescence, 48 h; series mostly up to 46 µM; further: nearly all actives have a fitted effect of over 50% in size
# Outline: as §2
# [10] = qHTS of pediatric cancer cell lines to identify multiple opportunities for drug repurposing: Primary screen for LAN-5 cells (AID 1347100); conditions: LAN-5 neuroblastoma viability, CellTiter-Glo luminescence, 48 h; series mostly up to 46 µM
# Outline: as §3
# [11] = qHTS of pediatric cancer cell lines to identify multiple opportunities for drug repurposing: Primary screen for BT-12 cells (AID 1347101); conditions: BT-12 viability, CellTiter-Glo luminescence, 48 h; series mostly up to 57.3 µM; further: nearly all actives have a fitted effect of over 25% in size
# Outline: as §4
# [12] = qHTS of pediatric cancer cell lines to identify multiple opportunities for drug repurposing: Primary screen for Rh18 cells (AID 1347102); conditions: Rh18 rhabdomyosarcoma viability, CellTiter-Glo luminescence, 48 h; series mostly up to 46 µM; further: nearly all actives have a fitted effect of over 65% in size
# Outline: as §3
# [13] = qHTS of pediatric cancer cell lines to identify multiple opportunities for drug repurposing: Primary screen for OHS-50 cells (AID 1347103); conditions: OHS-50 osteosarcoma viability, CellTiter-Glo luminescence, 48 h; series mostly up to 57.3 µM; further: nearly all actives have a fitted effect of over 40% in size
# Outline: as §4
# [14] = qHTS of pediatric cancer cell lines to identify multiple opportunities for drug repurposing: Primary screen for RD cells (AID 1347104); conditions: RD rhabdomyosarcoma viability, CellTiter-Glo luminescence, 48 h; series mostly up to 46 µM; further: nearly all actives have a fitted effect of over 55% in size
# Outline: as §2
# [15] = qHTS of pediatric cancer cell lines to identify multiple opportunities for drug repurposing: Primary screen for MG 63 (6-TG R) cells (AID 1347105); conditions: MG 63 (6-TG R) viability, CellTiter-Glo, 48 h; series mostly up to 46 µM; further: nearly all actives have a fitted effect of over 50% in size
# Outline: as §2
# [16] = qHTS of pediatric cancer cell lines to identify multiple opportunities for drug repurposing: Primary screen for control Hh wild type fibroblast cells (AID 1347106); conditions: Hh wild-type fibroblast viability, CellTiter-Glo luminescence, 48 h; series mostly up to 46 µM;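 further: a drop in luminescence marks cytotoxicity and a rise apparent proliferation; nearly all actives have a fitted effect of over 55% in size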
# Outline: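 Cells (500-1,000/well) in growth media were settled 5 h at 37 degrees C, then given compounds for 48 h. Viability was read as CellTiter-Glo luminescence. Primary runs used MIPE at 11 points (0.78 nM-46 µM) and NPC at 8 points (0.59 nM-46 µM); follow-ups used 11 points.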
# [17] = qHTS of pediatric cancer cell lines to identify multiple opportunities for drug repurposing: Primary screen for SJ-GBM2 cells (AID 1347091); conditions: SJ-GBM2 viability, CellTiter-Glo luminescence, 48 h; series mostly up to 46 µM
# Outline: as §1
# [18] = qHTS of pediatric cancer cell lines to identify multiple opportunities for drug repurposing: Primary screen for BT-37 cells (AID 1347094); conditions: BT-37 viability, CellTiter-Glo luminescence, 48 h; series mostly up to 57.3 µM; further: potency means the concentration at half of the fitted maximal effect
# Outline: as §2
# [19] = target: Tyrosine-protein phosphatase non-receptor type substrate 1 (Homo sapiens) + Leukocyte surface antigen CD47 (Homo sapiens) (UniProt P78324+Q08722); assay: CD47-SIRPalpha protein protein interaction - LANCE assay qHTS validation (AID 1347057; active means well fitted curve in the direction sought with a large enough effect in the signal ratio, with a control signal flat, not every such curve was filed as active; the % refers to the signal ratio); conditions: Recombinant CD47-His / biotin-SIRPalpha, TR-FRET ratio; series mostly up to 38.3 µM
# Chain of Tyrosine-protein phosphatase non-receptor type substrate 1 (Homo sapiens) + Leukocyte surface antigen CD47 (Homo sapiens) (P78324 whole entry, looked up, the tested form may be a part): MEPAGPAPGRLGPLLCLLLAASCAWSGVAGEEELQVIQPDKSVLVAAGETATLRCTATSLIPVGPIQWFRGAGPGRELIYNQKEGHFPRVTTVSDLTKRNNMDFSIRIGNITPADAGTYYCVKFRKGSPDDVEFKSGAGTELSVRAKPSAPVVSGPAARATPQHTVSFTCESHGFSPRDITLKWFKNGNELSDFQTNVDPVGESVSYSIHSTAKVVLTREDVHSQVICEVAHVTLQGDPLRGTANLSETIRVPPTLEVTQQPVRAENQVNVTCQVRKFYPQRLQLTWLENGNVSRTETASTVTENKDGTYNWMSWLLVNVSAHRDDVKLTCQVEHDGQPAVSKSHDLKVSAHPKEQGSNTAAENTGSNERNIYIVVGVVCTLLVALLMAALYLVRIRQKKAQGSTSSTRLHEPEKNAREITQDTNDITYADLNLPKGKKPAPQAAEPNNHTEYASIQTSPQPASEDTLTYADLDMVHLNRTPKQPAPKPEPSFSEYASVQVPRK
# Chain of Tyrosine-protein phosphatase non-receptor type substrate 1 (Homo sapiens) + Leukocyte surface antigen CD47 (Homo sapiens) (Q08722 whole entry, looked up, the tested form may be a part): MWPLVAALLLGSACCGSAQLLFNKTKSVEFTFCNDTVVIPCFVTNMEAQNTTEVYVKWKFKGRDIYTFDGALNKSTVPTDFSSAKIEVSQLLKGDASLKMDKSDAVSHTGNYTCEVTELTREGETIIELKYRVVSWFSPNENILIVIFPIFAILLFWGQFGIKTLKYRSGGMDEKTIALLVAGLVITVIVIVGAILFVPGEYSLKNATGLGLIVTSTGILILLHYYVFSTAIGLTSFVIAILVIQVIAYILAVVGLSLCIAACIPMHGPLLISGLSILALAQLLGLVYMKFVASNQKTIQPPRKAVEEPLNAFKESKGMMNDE
# Outline: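 Inhibition of soluble CD47/SIRPalpha ectodomain association by titrated compounds, measured as 665/615 nm time-resolved FRET ratio after sequential 30 min room-temperature incubations.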
# [20] = target: Parathyroid hormone/parathyroid hormone-related peptide receptor (Homo sapiens) (UniProt Q03431); assay: qHTS for PTHR1 Agonists: Optimization Screen against the NCGC LOPAC library (AID 1347079); conditions: HEK293 GP2 PTHR1 GloSensor cAMP luminescence, 1 h; series mostly up to 57.1 µM;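 further: GloSensor cAMP luminescence in HEK-293 GP2 cells expressing human PTHR1 with IBMX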
# Chain of Parathyroid hormone/parathyroid hormone-related peptide receptor (Homo sapiens) (Q03431 whole entry, looked up): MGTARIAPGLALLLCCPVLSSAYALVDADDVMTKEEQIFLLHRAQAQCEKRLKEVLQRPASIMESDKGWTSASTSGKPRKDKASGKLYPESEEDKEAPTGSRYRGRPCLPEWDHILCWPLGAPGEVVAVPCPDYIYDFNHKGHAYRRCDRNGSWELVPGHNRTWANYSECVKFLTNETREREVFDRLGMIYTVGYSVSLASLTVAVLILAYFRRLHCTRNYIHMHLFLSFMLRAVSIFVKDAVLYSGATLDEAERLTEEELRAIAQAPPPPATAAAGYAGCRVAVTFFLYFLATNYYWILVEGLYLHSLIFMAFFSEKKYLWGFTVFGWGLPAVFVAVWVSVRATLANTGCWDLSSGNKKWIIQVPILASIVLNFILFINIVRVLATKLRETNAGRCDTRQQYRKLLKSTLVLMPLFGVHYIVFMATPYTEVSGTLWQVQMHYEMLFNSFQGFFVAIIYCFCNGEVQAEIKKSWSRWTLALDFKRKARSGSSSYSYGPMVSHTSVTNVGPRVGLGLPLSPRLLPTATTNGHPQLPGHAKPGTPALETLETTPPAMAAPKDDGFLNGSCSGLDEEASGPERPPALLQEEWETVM
# Outline: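 Signal increase flags agonism. GP2 cells, derived from HEK-293, express human PTHR1 and a GloSensor cAMP construct.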
SMILES,outcome [1],outcome [2],Potency [3],Potency [4],outcome [5],outcome [6],Potency [7],outcome [8],outcome [9],outcome [10],outcome [11],outcome [12],outcome [13],outcome [14],outcome [15],outcome [16],outcome [17],Potency [18],outcome [19],outcome [20]
O=C1c2ccccc2C(=O)c2c1ccc(O)c2O,inactive,inactive,inactive,inactive,inactive,inactive,23.7 µM (active),inactive,inactive,inactive,inactive,inactive,inactive,inactive,inactive,inactive,,,,
CC(=O)Oc1cccc2c1C(=O)c1c(OC(C)=O)cc(C(=O)O)cc1C2=O,inactive,,21.1 µM (active),,,inactive,,inactive,,,inactive,inactive,,inactive,,inactive,inactive,inactive,,
COc1ccc2nc(NC(=O)Nc3ccccc3)sc2c1,inactive,inactive,inactive,inactive,inactive,inactive,,inactive,inactive,inactive,inactive,inactive,,inactive,inactive,inactive,inactive,inactive,,
O=C(OCc1ccccc1)c1ccc(O)cc1,inactive,inactive,inactive,inactive,inactive,inactive,inactive,,inactive,inactive,inactive,inactive,,inactive,inactive,inactive,inactive,inactive,,
Nc1ccc(N=Nc2ccccc2)c(N)n1,inactive,inactive,inactive,inactive,inactive,inactive,inactive,,inactive,inactive,inactive,inactive,,inactive,inactive,inactive,inactive,inactive,,
CN(C)CCCSc1ccccc1NC(=O)/C=C/c1ccccc1,inactive,inactive,,inactive,inactive,inactive,21.1 µM (active),inactive,,,,inactive,,,inactive,inactive,,inactive,,
O=C(O)CCC(=O)c1ccc(-c2ccccc2)cc1,inactive,inactive,inactive,inactive,inactive,inactive,inactive,inactive,inactive,inactive,inactive,inactive,inactive,inactive,inactive,inactive,inactive,inactive,,
Oc1ccc(/C=C/c2cc(O)cc(O)c2)cc1,inactive,inactive,,15 µM (active),inactive,inactive,inactive,,inactive,inactive,inactive,inactive,inactive,inactive,,inactive,,19.5 µM (active),inactive,inactive
